Assay results from PubChem BioAssay AID430 (Sanford-Burnham Center for Chemical Genomics, 2006).
Among all 63,000 compounds or so, about 1,100 (1.7%) were called active. The sample as a whole holds a higher share of actives than the screen did. Potency and affinity values are given separately. A number with no mark means an inactive call. No stated cut-off is given here; in the data, active means cytotoxicity above about 50%; inactive means the rest.

Test: HPDE-C7 pancreatic duct cell viability loss – fluorescence, HTS (AID 430);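 further: cells exposed to compound for 48 hours before viability readout; 0% = vehicle and 100% = reference cytotoxic drug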
Conditions: HPDE-C7 pancreatic duct cells viability, at 10 µM, stronger effect = higher value

Structure (SMILES)	cytotoxicity
COc1ccc(-c2oc3ncn(CCN4CCOCC4)c(=N)c3c2-c2ccc(OC)cc2)cc1	16%
COc1ccccc1N1CCN(Cc2cc(Br)c(O)c3ncccc23)CC1	5.1%
CCC(C)(C)n1nnnc1C(c1ccccc1F)N1CCC(C(N)=O)CC1 (configuration not stated)	56.3% (active)
CCCSC1=N/C(=C\C=C\c2ccco2)C(=O)S1	61.6% (active)
CCN(CC)CCCNC(=O)C1CCN(C(=O)c2cc3sccc3n2Cc2ccc(F)cc2)CC1	20.7%
COc1ccc(OC)c(Nc2nc(-c3cccs3)cs2)c1	44%
COc1ccc(S(=O)(=O)Nc2cccc(Cl)c2)cc1OC	13.9%
CCN(CC)S(=O)(=O)c1ccc2[nH]cc(C(=O)NCCN3CCCCC3C)c(=O)c2c1 (configuration not stated)	0%
Cc1ccc(-c2csc3ncn(/N=C/N(C)C)c(=O)c23)o1	-6.4%
O=c1n(Cc2ccccc2Cl)c2sc3c(c2c2ncnn12)CCCC3	-20.8%
COCCNC(=O)NC(=O)COC(=O)C12CC3CC(CC(NC(C)=O)(C3)C1)C2	-1.4%
O=C(Nc1cc(C(F)(F)F)ccc1N1CCOCC1)c1ccco1	1.1%
COC(=O)C1=C(CSCc2ccco2)NC(=O)NC1c1cc(C)ccc1C (configuration not stated)	-3.6%
O=C(CSc1nnc(-c2cc3ccccc3cc2O)n1Cc1ccco1)c1ccc(F)cc1	-5.2%
COc1cc(CC(=O)Oc2ccc3c(c2)OCO3)cc(OC)c1OC	28.4%
O=C(Nc1ccc2oc(-c3ccccc3)nc2c1)c1cccnc1	18.1%
COc1ccc(OC)c(NC(=O)C2=C(C)Nc3ncnn3C2c2cccs2)c1 (configuration not stated)	4.9%
CN(C)C=Nc1ncc2c([nH]c3ccccc32)c1C#N	15.4%
COc1ccc(NC(=O)CC2CCCCC2)cc1OC	-11.1%
O=C(CNC1CCCCCC1)Nc1ccc(S(=O)(=O)NC2CC2)cc1	-6.7%
CCN(CC)C(c1ccc(C)cc1)c1nnnn1C1CCCCC1 (configuration not stated)	-25.4%
CCOC(=O)c1cnn2c(C)cc(-c3ccc(F)cc3)nc12	-7.6%
COc1cccc(CNC(=O)c2nnn(CC(=O)Nc3ccc(C)c(C)c3)c2N)c1	0.7%
COc1ccccc1-n1c(=O)[nH]c2c(C(N)=O)nc(-c3cccnc3)nc21	20.4%

Structure (SMILES)	cytotoxicity
O=C(NCC(F)(F)F)Nc1nnc(C(F)(F)F)s1	12.3%
CCNc1nc(NC(C)C)nc(N(C#N)CCOc2ccc(Cl)cc2Cl)n1	94.5% (active)
COc1cccc(CNC(=O)C2CCN(S(=O)(=O)c3ccc4c(c3)CCC(=O)N4)CC2)c1	-2.9%
CC1(N2CCCCC2)CC2(O)C(=[N+]1[O-])CCC/C2=N\O (configuration not stated)	-1.5%
CN(C)S(=O)(=O)c1cccc(C(=O)Nc2ccc(Cl)cn2)c1	-15.5%
Cc1cc(=O)[nH]c(/N=C(\N)Nc2cccc3ccccc23)n1	0.5%
Cc1ccc(F)cc1NC(=O)c1cccc(N(C)C)c1	-10.6%
CCCCCC(=O)O[C@]1(C(C)=O)CC[C@H]2[C@@H]3CCC4=CC(=O)CC[C@]4(C)[C@H]3CC[C@@]21C	116% (active)
O=C(O)C1CC=CCC1C(=O)Nc1ccc(S(=O)(=O)N2CCCc3ccccc32)cc1 (configuration not stated)	30.6%
CN1CCCN(CC(O)COCc2cccs2)CC1 (configuration not stated)	0.9%
COc1ccc(Cn2nnnc2CN2CCC(c3nc4ccccc4s3)CC2)cc1	-9.8%
Cc1cc(C(=O)NCCN2CCN(c3cccc(Cl)c3)CC2)n(-c2ccccc2)n1	55.2% (active)
CCOc1ccccc1NC(=O)Cn1nnc(C(=O)Nc2ccccc2Cl)c1N	8.3%
COc1ccc(Cl)cc1C(=O)N1CCN=C1SC	-11.2%
CCCn1c(NC(=O)c2ccccc2)nc2ccccc21	-20.2%
Cc1cc(N2C(=O)C3C4C=CC(C4)C3C2=O)no1 (configuration not stated)	-1%
CCN1CCN(C(=O)c2nn(-c3ccc(OC)cc3)c(=O)c3c2c2ccccc2n3C)CC1	-10.7%
OC(COCC1COc2ccccc2O1)CN1CCN(c2ccccn2)CC1 (configuration not stated)	6.2%
CN1CCN(CCCN2c3ccccc3Sc3ccc(Cl)cc32)CC1	75% (active)
COc1ccc(C(C)=O)cc1COC(=O)c1c(C)noc1C	7.1%
C=CCn1c(O)c(C2=c3ccccc3=NC2=O)s/c1=N/c1nccs1	-2.6%
Cc1ccc(SC(C)C(=O)NCC(C)C)cc1 (configuration not stated)	-2.6%
CCOC(=O)Cc1csc(NC(=O)CSc2ncnc3c2cnn3-c2ccc(OC)cc2)n1	-6.9%
